Laboratory results as given in PubChem BioAssay AID463173 (ICCB-Longwood Screening Facility, Harvard Medical School, 2010).
Out of some 52,000 compounds screened, about 4,300 (8.3%) were called active. This is one part of a sample in which actives are shown more often than they occur. Rule as the data show it: active = survival mostly below about 52% (no sharp cut-off); inactive = mostly above about 56%.

The compounds below were run on DeltatarO mutant (assay: growth inhibition of S. aureus wild type versus tarO mutant, primary screen, teichoic acid synthesis inhibitors, RN4220, OD600 (AID 463173)). Conditions: OD600, 18 h, stronger effect = lower value, screened at 18.75 µg/mL (by protocol).

SMILES	survival
COc1ccc(NC(=O)c2c(NC(=O)c3ccc(Br)cc3)sc3c2CCCC3)cc1	169% (inactive)
CC(=O)Nc1ccccc1N1CCCCC1	100% (inactive)
CCc1ccc(C2NC(=O)c3[nH]nc(-c4cccc(OC)c4)c32)cc1 (configuration not stated)	54% (inactive)
Cc1cc(C)c2oc(-c3cccc(NC(=O)c4ccco4)c3)nc2c1	87% (inactive)
Cc1ccc(NC(=O)CSc2ncc(-c3ccccc3)[nH]2)cc1	51% (inactive)
COc1ccc(-c2noc(-c3cccc(OC)c3OC)n2)cc1	8% (active)
CCC(=O)N1CCc2cc(Br)cc(S(=O)(=O)NCc3cccc(OC)c3)c21	58% (inactive)
COc1cc(C2c3c(-c4ccccc4O)n[nH]c3C(=O)N2Cc2ccncc2)ccc1O (configuration not stated)	90% (inactive)
Cc1c(C(=O)N2CCCCCC2)c(S(=O)(=O)Nc2ccc(OC(F)(F)F)cc2)c(C)n1C	113% (inactive)
CCc1ccc(OCCCSc2nc(-c3ccc(C(C)(C)C)cc3)nc3cc(=O)[nH]n23)cc1	80% (inactive)
COc1ccc2c(c1)sc1ncc(C(=O)NCc3ccccc3F)c(=O)n12	101% (inactive)
Cc1oc(-c2ccc(Cl)cc2)nc1Cn1c(=O)cc(C)c2c(C)nn(-c3cccc(F)c3)c21	82% (inactive)
CCOC(=O)c1scc(-c2ccc(C)cc2)c1S(=O)(=O)Nc1cc(OC)ccc1OC	92% (inactive)
CCOC(=O)c1c(NC(C)=O)sc2c1CCC2	77% (inactive)
COc1ccc(C2c3c(-c4ccc(F)cc4)n[nH]c3C(=O)N2c2ccccc2)cc1OC (configuration not stated)	124% (inactive)
CCOC(=O)c1nc(Nc2ccc(C(=O)OC(C)C)cc2)c2ccccc2n1	68% (inactive)
CCOC(=O)CSc1nc2ccccc2c(=O)n1-c1ccc(C(=O)NCCOC)cc1	96% (inactive)
COc1ccc(-c2n[nH]c3c2C(c2ccc(Cl)cc2Cl)NC3=O)cc1 (configuration not stated)	-12% (active)
Cc1nn(-c2ccccc2)c2sc(C(=O)Nc3cccc(Cl)c3)cc12	2% (active)
COc1ccc(Cn2c(SC)nc3ccccc32)cc1	97% (inactive)
Cc1cccc(-c2noc(CN(C(C)C)S(=O)(=O)c3ccc(Br)cc3)n2)c1	45% (active)
Cc1ccc(CNC(=O)CN(c2ccc(C)cc2)S(=O)(=O)c2c(C)nn(C)c2C)cc1	73% (inactive)
